# In paper PMC7862700, “An all-to-all approach to the identification of sequence-specific readers for epigenetic DNA modifications on cytosine”:
# Key:
# Assay in all cases: DAPPL (digital affinity profiling via proximity ligation, sequencing); 10 mM Tris-HCl pH 7.5, 50 mM NaCl, 1 mM DTT, 4% glycerol, room temperature, 30 min; GST-TFs on glutathione beads, 16-mer random dsDNA library, 0.1% formaldehyde crosslink after washing; high values mean tight binding
# FEV = molecular target: T1, FEV (Homo sapiens, UniProt Q99581 1-238); conditions: protein: recombinant; tags: N-terminal GST; dsDNA, one strand shown
# T1 sequence: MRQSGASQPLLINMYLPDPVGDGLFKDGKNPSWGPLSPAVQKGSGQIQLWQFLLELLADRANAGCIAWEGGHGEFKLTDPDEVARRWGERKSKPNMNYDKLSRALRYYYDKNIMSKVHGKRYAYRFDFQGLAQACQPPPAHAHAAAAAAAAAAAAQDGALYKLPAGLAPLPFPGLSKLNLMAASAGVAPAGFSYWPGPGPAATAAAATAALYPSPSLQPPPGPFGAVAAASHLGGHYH
# Summary of the method: (§1)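 Binding signal is given per hexamer as its read frequency for a factor divided by its frequency in the tag-only sample. GST-fused human transcription factors were expressed in yeast, captured on glutathione beads, barcoded with DNA and pooled with that sample, then incubated with 200 nmole of a 16-mer random double-stranded DNA library in Tris/NaCl/DTT/glycerol buffer for 30 min at room temperature. The pools were then washed, crosslinked, proximity-ligated, amplified by PCR and sequenced on an Illumina NextSeq500.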
# ETV5 = ETV5 (Homo sapiens, UniProt P41161 1-510); conditions: protein: recombinant; tags: N-terminal GST; dsDNA, one strand shown
# Summary of the method: as §1
# HSF1 = HSF1 (Homo sapiens, UniProt Q00613 1-529); conditions: protein: recombinant; tags: N-terminal GST; chain copies: 3; dsDNA, one strand shown
# Summary of the method: as §1
# SPIC = molecular target: T2, SPIC (Homo sapiens, UniProt Q8N5J4 1-248); conditions: protein: recombinant; tags: N-terminal GST; dsDNA, one strand shown
# T2 sequence: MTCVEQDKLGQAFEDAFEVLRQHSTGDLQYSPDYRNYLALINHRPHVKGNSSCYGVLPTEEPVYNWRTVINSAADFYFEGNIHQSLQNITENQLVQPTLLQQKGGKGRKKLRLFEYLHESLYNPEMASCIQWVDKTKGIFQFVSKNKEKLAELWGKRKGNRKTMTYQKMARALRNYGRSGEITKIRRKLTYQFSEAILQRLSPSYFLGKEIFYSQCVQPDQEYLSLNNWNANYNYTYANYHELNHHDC
# Summary of the method: as §1
# ELF4 = ELF4 (Homo sapiens, UniProt Q99607 1-663); conditions: protein: recombinant; tags: N-terminal GST; dsDNA, one strand shown
# Summary of the method: as §1
# ELK4 = molecular target: T3, ELK4 (Homo sapiens, UniProt P28324-2 1-405); conditions: protein: recombinant; tags: N-terminal GST; dsDNA, one strand shown
# T3 sequence: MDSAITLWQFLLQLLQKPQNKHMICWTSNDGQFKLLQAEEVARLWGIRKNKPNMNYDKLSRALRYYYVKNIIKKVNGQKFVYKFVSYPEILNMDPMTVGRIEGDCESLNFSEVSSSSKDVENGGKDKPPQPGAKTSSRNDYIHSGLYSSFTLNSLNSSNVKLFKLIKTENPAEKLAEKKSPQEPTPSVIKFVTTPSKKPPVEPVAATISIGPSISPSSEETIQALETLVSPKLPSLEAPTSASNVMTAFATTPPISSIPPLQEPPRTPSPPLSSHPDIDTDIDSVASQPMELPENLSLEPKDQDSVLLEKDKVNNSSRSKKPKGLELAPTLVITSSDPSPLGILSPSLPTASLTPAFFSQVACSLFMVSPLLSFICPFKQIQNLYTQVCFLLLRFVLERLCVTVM
# Summary of the method: as §1
# ETV2 = molecular target: T4, ETV2 (Homo sapiens, UniProt O00321 1-342); conditions: protein: recombinant; tags: N-terminal GST; dsDNA, one strand shown
# T4 sequence: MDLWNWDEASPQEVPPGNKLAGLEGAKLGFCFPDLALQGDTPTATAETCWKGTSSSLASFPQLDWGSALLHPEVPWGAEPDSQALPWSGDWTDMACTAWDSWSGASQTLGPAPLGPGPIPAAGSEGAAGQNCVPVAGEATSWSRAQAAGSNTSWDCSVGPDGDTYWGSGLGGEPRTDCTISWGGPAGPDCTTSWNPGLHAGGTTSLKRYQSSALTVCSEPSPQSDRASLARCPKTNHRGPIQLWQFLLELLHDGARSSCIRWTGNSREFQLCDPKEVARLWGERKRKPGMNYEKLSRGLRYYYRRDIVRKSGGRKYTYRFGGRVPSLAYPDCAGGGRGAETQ
# Summary of the method: as §1
# ELF3 = molecular target: T5, ELF3 (Homo sapiens, UniProt P78545 1-371); conditions: protein: recombinant; tags: N-terminal GST; dsDNA, one strand shown
# T5 sequence: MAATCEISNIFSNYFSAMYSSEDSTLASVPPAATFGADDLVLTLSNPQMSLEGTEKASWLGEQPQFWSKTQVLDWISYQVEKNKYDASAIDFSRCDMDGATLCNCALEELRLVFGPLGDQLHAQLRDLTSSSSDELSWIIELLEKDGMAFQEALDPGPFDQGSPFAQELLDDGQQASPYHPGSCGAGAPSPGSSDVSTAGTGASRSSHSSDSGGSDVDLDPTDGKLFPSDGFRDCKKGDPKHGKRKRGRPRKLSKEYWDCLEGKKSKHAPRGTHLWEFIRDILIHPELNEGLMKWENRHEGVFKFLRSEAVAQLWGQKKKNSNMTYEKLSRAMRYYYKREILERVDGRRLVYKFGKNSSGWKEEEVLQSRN
# Summary of the method: as §1
# CRX = CRX (Homo sapiens, UniProt O43186 1-299); conditions: protein: recombinant; tags: N-terminal GST; dsDNA, one strand shown
# Summary of the method: as §1
# ETV1 = ETV1 (Homo sapiens, UniProt P50549 1-477); conditions: protein: recombinant; tags: N-terminal GST; dsDNA, one strand shown
# Summary of the method: as §1
# ERF = molecular target: T6, ERF (Homo sapiens, UniProt P50548 1-548); conditions: protein: recombinant; tags: N-terminal GST; dsDNA, one strand shown
# T6 sequence: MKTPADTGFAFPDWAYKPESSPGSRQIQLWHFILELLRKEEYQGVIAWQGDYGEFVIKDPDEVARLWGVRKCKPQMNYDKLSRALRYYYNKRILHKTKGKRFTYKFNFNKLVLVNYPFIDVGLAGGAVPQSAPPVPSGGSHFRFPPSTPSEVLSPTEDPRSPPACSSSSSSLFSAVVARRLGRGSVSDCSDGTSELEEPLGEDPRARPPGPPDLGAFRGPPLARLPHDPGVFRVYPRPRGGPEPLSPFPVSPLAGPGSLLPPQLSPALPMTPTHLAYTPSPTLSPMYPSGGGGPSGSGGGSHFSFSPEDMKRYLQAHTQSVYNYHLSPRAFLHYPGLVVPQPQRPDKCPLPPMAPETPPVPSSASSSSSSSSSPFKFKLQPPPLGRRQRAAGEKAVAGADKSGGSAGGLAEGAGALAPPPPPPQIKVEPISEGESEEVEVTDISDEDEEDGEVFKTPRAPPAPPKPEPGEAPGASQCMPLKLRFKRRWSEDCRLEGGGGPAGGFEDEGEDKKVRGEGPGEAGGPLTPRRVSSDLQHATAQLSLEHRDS
# Summary of the method: as §1
# ETV3L = molecular target: T7, ETV3L (Homo sapiens, UniProt Q6ZN32 1-361); conditions: protein: recombinant; tags: N-terminal GST; dsDNA, one strand shown
# T7 sequence: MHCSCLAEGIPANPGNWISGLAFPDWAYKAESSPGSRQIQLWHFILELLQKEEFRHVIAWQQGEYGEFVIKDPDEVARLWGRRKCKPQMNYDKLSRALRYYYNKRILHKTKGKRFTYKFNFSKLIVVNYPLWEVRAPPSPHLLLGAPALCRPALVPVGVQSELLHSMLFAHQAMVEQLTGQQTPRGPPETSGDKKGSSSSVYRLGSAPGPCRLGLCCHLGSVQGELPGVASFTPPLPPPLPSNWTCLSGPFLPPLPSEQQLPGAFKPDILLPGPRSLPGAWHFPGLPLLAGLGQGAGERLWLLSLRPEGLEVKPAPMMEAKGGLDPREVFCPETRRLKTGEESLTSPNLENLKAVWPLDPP
# Summary of the method: as §1
# ETS2 = molecular target: T8, ETS2 (Homo sapiens, UniProt P15036 1-469); conditions: protein: recombinant; tags: N-terminal GST; dsDNA, one strand shown
# T8 sequence: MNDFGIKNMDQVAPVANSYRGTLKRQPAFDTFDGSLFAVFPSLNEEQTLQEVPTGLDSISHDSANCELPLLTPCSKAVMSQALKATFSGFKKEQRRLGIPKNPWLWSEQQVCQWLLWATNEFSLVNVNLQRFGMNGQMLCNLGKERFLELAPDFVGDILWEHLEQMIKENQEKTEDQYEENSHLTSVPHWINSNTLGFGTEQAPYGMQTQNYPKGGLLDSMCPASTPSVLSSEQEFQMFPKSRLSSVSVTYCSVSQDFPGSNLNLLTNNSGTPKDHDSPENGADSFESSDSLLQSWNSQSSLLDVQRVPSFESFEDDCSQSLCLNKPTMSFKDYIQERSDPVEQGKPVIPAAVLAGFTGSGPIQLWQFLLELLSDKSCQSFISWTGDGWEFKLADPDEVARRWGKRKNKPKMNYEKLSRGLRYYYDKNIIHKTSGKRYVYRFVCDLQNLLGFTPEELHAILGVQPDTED
# Summary of the method: as §1
# SPDEF = molecular target: T9, SPDEF (Homo sapiens, UniProt O95238 1-335); conditions: protein: recombinant; tags: N-terminal GST; dsDNA, one strand shown
# T9 sequence: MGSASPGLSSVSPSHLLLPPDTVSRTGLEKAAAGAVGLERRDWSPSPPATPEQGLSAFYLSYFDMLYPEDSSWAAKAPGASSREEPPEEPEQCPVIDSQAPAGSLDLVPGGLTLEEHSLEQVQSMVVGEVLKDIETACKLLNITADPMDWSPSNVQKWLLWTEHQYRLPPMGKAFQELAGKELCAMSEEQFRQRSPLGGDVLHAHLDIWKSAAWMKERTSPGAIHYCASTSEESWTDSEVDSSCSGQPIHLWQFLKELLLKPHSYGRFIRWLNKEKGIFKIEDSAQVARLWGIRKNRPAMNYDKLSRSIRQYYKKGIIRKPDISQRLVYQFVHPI
# Summary of the method: as §1
# ETV7 = molecular target: T10, ETV7 (Homo sapiens, UniProt Q9Y603 1-341); conditions: protein: recombinant; tags: N-terminal GST; dsDNA, one strand shown
# T10 sequence: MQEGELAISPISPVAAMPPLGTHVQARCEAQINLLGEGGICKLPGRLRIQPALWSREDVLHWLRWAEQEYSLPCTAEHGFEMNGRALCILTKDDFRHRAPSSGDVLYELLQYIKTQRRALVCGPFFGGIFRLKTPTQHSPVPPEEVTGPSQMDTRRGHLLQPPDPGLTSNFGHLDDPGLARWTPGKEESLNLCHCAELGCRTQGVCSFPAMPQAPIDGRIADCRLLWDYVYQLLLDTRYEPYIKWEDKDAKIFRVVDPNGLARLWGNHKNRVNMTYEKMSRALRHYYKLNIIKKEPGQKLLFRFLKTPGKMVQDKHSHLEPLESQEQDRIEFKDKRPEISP
# Summary of the method: as §1
# ELF5 = molecular target: T11, ELF5 (Homo sapiens, UniProt Q9UKW6-2 1-255); conditions: protein: recombinant; tags: N-terminal GST; dsDNA, one strand shown
# T11 sequence: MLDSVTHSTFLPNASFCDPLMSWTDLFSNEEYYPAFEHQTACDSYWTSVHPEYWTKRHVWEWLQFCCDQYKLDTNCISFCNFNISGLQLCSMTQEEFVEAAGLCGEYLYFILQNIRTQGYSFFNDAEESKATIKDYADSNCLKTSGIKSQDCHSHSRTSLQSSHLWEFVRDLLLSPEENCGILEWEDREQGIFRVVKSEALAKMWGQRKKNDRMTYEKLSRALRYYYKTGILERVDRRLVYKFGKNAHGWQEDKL
# Summary of the method: as §1
# ETV3 = molecular target: T12, ETV3 (Homo sapiens, UniProt P41162-2 1-143); conditions: protein: recombinant; tags: N-terminal GST; dsDNA, one strand shown
# T12 sequence: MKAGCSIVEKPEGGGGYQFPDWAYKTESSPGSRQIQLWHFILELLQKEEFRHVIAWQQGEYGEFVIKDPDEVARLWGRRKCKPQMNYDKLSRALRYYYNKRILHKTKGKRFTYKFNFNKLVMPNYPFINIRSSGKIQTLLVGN
# Summary of the method: as §1
# ETV6 = ETV6 (Homo sapiens, UniProt P41212 1-452); conditions: protein: recombinant; tags: N-terminal GST; dsDNA, one strand shown
# Summary of the method: as §1
# HSF1, sequence (Q00613 whole entry): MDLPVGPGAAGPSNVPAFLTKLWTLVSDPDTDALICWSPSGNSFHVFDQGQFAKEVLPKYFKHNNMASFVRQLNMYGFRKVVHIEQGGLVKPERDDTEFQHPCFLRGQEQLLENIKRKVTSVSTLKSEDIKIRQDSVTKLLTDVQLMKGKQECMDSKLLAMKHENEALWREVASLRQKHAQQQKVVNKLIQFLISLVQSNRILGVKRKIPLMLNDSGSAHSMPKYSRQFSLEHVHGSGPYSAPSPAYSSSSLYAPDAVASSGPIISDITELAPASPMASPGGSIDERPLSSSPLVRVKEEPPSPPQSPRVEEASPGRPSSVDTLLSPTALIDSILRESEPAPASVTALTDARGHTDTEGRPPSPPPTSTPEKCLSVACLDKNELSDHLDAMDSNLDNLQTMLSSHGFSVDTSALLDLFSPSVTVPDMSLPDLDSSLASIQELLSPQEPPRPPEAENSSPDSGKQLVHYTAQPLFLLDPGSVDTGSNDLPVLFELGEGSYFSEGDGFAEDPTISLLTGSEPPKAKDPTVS
# ETV5, sequence (P41161 whole entry): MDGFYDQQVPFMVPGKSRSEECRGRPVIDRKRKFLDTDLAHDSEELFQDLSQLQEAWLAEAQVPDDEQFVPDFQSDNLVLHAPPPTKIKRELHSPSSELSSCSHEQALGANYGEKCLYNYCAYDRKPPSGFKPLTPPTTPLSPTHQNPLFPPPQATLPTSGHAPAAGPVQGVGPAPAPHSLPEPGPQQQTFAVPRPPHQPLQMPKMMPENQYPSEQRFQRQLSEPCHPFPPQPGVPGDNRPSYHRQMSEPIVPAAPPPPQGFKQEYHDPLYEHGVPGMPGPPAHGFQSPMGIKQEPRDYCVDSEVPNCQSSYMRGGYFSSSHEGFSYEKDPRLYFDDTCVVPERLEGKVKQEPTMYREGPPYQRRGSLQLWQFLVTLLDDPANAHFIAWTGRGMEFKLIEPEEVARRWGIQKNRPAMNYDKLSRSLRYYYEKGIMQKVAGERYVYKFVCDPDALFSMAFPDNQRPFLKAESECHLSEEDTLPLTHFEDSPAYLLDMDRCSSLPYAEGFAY
# ETV1, sequence (P50549 whole entry): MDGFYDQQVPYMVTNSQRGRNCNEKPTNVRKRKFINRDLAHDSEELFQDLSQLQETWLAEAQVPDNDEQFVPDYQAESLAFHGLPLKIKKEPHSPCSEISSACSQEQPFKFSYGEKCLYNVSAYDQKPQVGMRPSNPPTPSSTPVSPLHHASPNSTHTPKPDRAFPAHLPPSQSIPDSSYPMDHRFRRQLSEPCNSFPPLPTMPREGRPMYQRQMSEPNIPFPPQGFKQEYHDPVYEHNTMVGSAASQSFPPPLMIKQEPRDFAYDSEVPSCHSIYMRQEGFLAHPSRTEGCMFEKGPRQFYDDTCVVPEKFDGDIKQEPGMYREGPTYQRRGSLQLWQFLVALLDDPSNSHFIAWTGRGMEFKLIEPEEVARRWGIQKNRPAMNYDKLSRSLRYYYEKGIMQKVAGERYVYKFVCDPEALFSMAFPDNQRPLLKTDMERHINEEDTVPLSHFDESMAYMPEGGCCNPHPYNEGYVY
# ETV6, sequence (P41212 whole entry): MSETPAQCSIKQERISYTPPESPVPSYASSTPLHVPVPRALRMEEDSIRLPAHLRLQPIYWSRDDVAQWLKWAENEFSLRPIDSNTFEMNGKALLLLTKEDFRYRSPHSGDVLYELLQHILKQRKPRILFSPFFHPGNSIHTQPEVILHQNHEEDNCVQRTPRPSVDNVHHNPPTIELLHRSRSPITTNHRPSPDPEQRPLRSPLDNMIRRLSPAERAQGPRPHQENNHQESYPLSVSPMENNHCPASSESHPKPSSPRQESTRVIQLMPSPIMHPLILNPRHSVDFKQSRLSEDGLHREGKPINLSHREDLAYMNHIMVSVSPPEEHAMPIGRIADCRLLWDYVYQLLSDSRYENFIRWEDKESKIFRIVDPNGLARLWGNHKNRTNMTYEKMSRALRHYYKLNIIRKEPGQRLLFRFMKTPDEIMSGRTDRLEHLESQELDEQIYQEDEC
# CRX, sequence (O43186 whole entry): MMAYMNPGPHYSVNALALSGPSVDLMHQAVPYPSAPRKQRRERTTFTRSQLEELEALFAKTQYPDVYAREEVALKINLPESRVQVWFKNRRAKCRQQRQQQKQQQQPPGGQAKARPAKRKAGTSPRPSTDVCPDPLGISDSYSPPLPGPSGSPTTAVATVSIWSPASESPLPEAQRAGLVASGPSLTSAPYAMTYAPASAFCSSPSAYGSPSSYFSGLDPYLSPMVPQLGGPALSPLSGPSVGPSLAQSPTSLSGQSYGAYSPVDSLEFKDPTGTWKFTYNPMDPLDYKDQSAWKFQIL
# ELF4, sequence (Q99607 whole entry): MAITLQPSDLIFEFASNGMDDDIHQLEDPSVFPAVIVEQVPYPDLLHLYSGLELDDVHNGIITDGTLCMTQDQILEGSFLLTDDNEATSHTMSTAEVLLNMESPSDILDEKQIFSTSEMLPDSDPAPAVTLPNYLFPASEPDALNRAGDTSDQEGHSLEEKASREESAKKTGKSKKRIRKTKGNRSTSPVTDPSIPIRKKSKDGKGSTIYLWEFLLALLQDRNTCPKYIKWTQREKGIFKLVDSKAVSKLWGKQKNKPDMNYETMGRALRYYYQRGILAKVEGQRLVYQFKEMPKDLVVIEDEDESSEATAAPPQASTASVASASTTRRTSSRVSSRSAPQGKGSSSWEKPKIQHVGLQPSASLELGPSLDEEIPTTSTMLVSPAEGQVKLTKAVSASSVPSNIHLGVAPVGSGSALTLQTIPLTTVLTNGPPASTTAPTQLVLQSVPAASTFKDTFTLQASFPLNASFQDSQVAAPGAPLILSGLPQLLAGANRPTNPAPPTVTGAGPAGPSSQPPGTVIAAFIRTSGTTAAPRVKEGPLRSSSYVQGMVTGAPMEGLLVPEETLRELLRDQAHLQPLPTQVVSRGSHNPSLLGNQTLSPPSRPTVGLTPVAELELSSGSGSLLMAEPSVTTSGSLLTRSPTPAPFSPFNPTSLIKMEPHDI
sequence,measurement,setting,value
CTGGTA,binding signal,FEV,"1.23 fold enrichment (6-mer frequency, TF over GST control)"
same,binding signal,ETV5,"1.25 fold enrichment (6-mer frequency, TF over GST control)"
same,binding signal,HSF1,"1.75 fold enrichment (6-mer frequency, TF over GST control)"
same,binding signal,SPIC,"1.28 fold enrichment (6-mer frequency, TF over GST control)"
same,binding signal,ELF4,"1.4 fold enrichment (6-mer frequency, TF over GST control)"
same,binding signal,ELK4,"1.29 fold enrichment (6-mer frequency, TF over GST control)"
same,binding signal,ETV2,"1.41 fold enrichment (6-mer frequency, TF over GST control)"
same,binding signal,ELF3,"1.2 fold enrichment (6-mer frequency, TF over GST control)"
same,binding signal,CRX,"1.38 fold enrichment (6-mer frequency, TF over GST control)"
same,binding signal,ETV1,"1.24 fold enrichment (6-mer frequency, TF over GST control)"
same,binding signal,ERF,"1.28 fold enrichment (6-mer frequency, TF over GST control)"
same,binding signal,ETV3L,"1.34 fold enrichment (6-mer frequency, TF over GST control)"
same,binding signal,ETS2,"1.32 fold enrichment (6-mer frequency, TF over GST control)"
same,binding signal,SPDEF,"1.4 fold enrichment (6-mer frequency, TF over GST control)"
same,binding signal,ETV7,"1.4 fold enrichment (6-mer frequency, TF over GST control)"
same,binding signal,ELF5,"1.35 fold enrichment (6-mer frequency, TF over GST control)"
same,binding signal,ETV3,"1.29 fold enrichment (6-mer frequency, TF over GST control)"
same,binding signal,ETV6,"1.29 fold enrichment (6-mer frequency, TF over GST control)"
